Test results published in PubChem BioAssay (Tox21).
Several values for one entry are separate records, joined by “and”; a condition that tells them apart may be missing. Equal values may be shown once. Results filed as inconclusive are left out. Where a call stands in place of a potency, no number is given. Activity calls are given as the source filed them. Calls follow the shape of the dose curve; as a rule, active = well fitted cell-killing curve with a large enough effect in the repeat runs; inconclusive = weak or mixed curves, or effect the other way; inactive = flat fitted curve, though single readings scatter. Positions of bridges follow the written chain, without caps; N, C: chain ends. Non-standard residues stand in square brackets, D forms with d. Residues, ends and D or L forms follow the SMILES beside them. *: point of attachment. Dab(CH2SO3H) = N[C@@H](CCNCS(=O)(=O)O)C(=O)O; X3 = CC[C@@H](C)CCCCC(=O)*; Orn = NCCC[C@H](N)C(=O)O; Dab = NCC[C@H](N)C(=O)O

Assay: qHTS assay to identify small molecule that activate the aryl hydrocarbon receptor (AhR) signaling pathway - cell viability counter screen (AID 743086); also: nearly all actives have a fitted effect of over 45% in size
Conditions: HepG2-AhR-luc viability, CellTiter-Fluor, 24 h; series mostly up to 70.3 µM
Source text: U.S. Tox21 Program National Center for Advancing Translational Sciences [NCATS] NIH Chemical Genomics Center [NCGC] U.S. Environmental Protection Agency [EPA] National Institutes of Environmental Health Sciences [NIEHS] National Toxicology Program [NTP] U.S. Food and Drug Administration [FDA] Tox21 Assay overview: The Aryl hydrocarbon Receptor (AhR), a member of the family of basic helix-loop-helix transcription factors, is crucial to adaptive responses to environmental changes. AhR mediates cellular responses to environmental pollutants such as aromatic hydrocarbons through induction of phase I and II enzymes but also interacts with other nuclear receptor signaling pathways A cell based HepG2-AhR-luc assay (HG2L7.5c1 cell line, developed by Dr. Michael S. Denison, University of California at Davis) was used to assess the activation of AhR. HepG2 (human hepatocellular carcinoma) cells were stably transfected with an Ah receptor-responsive firefly luciferase reporter gene plasmid containing 20 dioxin responsive elements and luciferase reporter gene. Increased luciferase activity can be used to identify the compounds that induce AhR activation. The cytotoxicity of the compounds screened against the HepG2-AhR-luc cell line was tested in parallel by measuring the cell viability using CellTiter-Fluor assay in the same wells.
Tox21 Assay Protocol Summary: 4000 cells in 5 uL/well were dispensed into white wall/solid bottom 1536-well plates using a Multidrop Combi (Thermo Fisher Scientific Inc., Waltham, MA) dispenser. After the assay plates were incubated at 37C for 5 h, 23 nL of compound or DMSO vehicle was transferred to the assay plates by a pintool station (Kalypsys, San Diego, CA). The plates were incubated at 37C for 24 hr. For cell viability measurement, 1 ul/well of CellTiter-Fluor reagent (Promega, Madison, WI) was added into the assay plates using a Flying Reagent Dispenser (FRD) (Aurora Discovery, CA),and then the assay plates were incubated at 37C for 30 min. The fluorescence intensity in the plates was measured using a ViewLux plate reader (PerkinElmer, Shelton, CT), followed by the addition of 4 uL of ONE-Glo Luciferase Assay reagent (Promega) using an FRD (Aurora Discovery). After the assay plates were incubated at room temperature for 30 min, luminescence intensity was measured using a ViewLux plate reader (Perkin Elmer).
Potency is read from the fitted curve at half-maximal effect.

Q: Which Potency does the source give for `CC(C)[C@H](NC(=O)[C@H](CC(=O)O)NC(=O)[C@H](CCCCN)NC(=O)[C@@H](N)CCCN=C(N)N)C(=O)N[C@@H](Cc1ccc(O)cc1)C(=O)O` (H-RKDVY-OH) here?
A: inactive

Q: For `CCC[C@@H]1C[C@@H](C(=O)N[C@@H]([C@H]2O[C@H](SC)[C@H](OP(=O)(O)O)[C@@H](O)[C@H]2O)[C@H](C)Cl)N(C)C1`, which Potency is on record?
A: inactive

Q: Which Potency does the source give for `Oc1ccc(Cl)cc1C1CCCC1` here?
A: inactive

Q: Which Potency does the source give for `CCOc1ccc(S(=O)(=O)O)c2cccnc12` here?
A: inactive

Q: For `C[C@@H]1C(=O)NC2=Nc3cccc(Cl)c3CN21`, which Potency is on record?
A: inactive

Q: For `O=C1[O][Bi][O]c2ccccc21`, which Potency is on record?
A: inactive

Q: With `COC(=O)C(CN)c1c[nH]c2ccc(OC)cc12` (stereo not given) as the molecule, how does the Potency read?
A: inactive

Q: With `c1ccc(-n2cnnn2)cc1` as the molecule, how does the Potency read?
A: inactive

Q: Which Potency does the source give for `CC[C@@H](C)CCCCC(=O)N[C@@H](CCNCS(=O)(=O)O)C(=O)N[C@H](C(=O)N[C@@H](CCNCS(=O)(=O)O)C(=O)N[C@H]1CCNC(=O)[C@H]([C@@H](C)O)NC(=O)[C@H](CCNCS(=O)(=O)O)NC(=O)[C@H](CCNCS(=O)(=O)O)NC(=O)[C@H](CC(C)C)NC(=O)[C@@H](CC(C)C)NC(=O)[C@H](CCNCS(=O)(=O)O)NC1=O)[C@@H](C)O` (X3-[Dab(CH2SO3H)]T[Dab(CH2SO3H)][Dab][Dab(CH2SO3H)][dL]L[Dab(CH2SO3H)][Dab(CH2SO3H)]T; lactam 4-C) here?
A: inactive

Q: Which Potency does the source give for `CC1CCCC(C)N1NC(=O)c1ccc(Cl)c(S(N)(=O)=O)c1` (stereo not given) here?
A: inactive

Q: Which Potency does the source give for `SC1CCCCC1` here?
A: inactive

Q: For `CCCCCCCCCCCCN1CCCC1=O`, which Potency is on record?
A: inactive

Q: With `CN(C/C=C/c1ccccc1)Cc1cccc2ccccc12` as the molecule, how does the Potency read?
A: inactive

Q: Which Potency does the source give for `C=CC1=C(C(=O)O)N2C(=O)[C@@H](NC(=O)/C(=N\O)c3csc(N)n3)[C@H]2SC1` (stereo in doubt) here?
A: inactive

Q: For `O=C1c2ccccc2CN2C(=O)c3ccccc3CN12`, which Potency is on record?
A: inactive

Q: With `CC/C=C\C/C=C\C/C=C\C/C=C\C/C=C\CCCC(=O)O` as the molecule, how does the Potency read?
A: inactive

Q: Which Potency does the source give for `C=C1C(CCl)(CCl)C2(Cl)C(Cl)C(Cl)C1(Cl)C2(Cl)Cl` (stereo not given) here?
A: inactive

Q: With `CO[C@H]1C[C@@H]2CC[C@@H](C)[C@@](O)(O2)C(=O)C(=O)N2CCCC[C@H]2C(=O)O[C@H]([C@H](C)C[C@@H]2CC[C@@H](O)[C@H](OC)C2)CC(=O)[C@H](C)C=C(C)[C@@H](O)[C@@H](OC)C(=O)[C@H](C)C[C@H](C)/C=C/C=CC=C1C` as the molecule, how does the Potency read?
A: 13.3 µM (active) and 26.6 µM (active)

Q: Which Potency does the source give for `O=C(O)/C=C/C(O)c1ccc(Cl)cc1` (stereo not given) here?
A: inactive

Q: Which Potency does the source give for `O=c1[nH]c(=O)n([C@H]2C[C@H](O)[C@@H](CO)O2)cc1/C=C/Br` here?
A: inactive

Q: Which Potency does the source give for `CC(=O)Oc1cc(C(F)(F)F)ccc1C(=O)O` here?
A: inactive

Q: For `C=CC[N@@+]12CC[C@@]34c5ccccc5N5/C=C6/[C@H]7C[C@H]8[C@@]9(CC[N@@+]8(CC=C)C/C7=C/CO)c7ccccc7N(/C=C(/[C@@H](C[C@@H]31)/C(=C\CO)C2)[C@H]54)[C@@H]69`, which Potency is on record?
A: inactive

Q: For `O=C(O)c1cc(O)c2c(c1)[C@H]([C@H]1c3cc(C(=O)O)cc(O)c3C(=O)c3c(O[C@@H]4O[C@H](CO)[C@@H](O)[C@H](O)[C@H]4O)cccc31)c1cccc(O[C@@H]3O[C@H](CO)[C@@H](O)[C@H](O)[C@H]3O)c1C2=O`, which Potency is on record?
A: inactive

Q: For `NCC[C@H](O)C(=O)N[C@@H]1C[C@H](N)[C@@H](O[C@H]2O[C@H](CN)CC[C@H]2N)[C@H](O)[C@H]1O[C@H]1O[C@H](CO)[C@@H](O)[C@H](N)[C@H]1O`, which Potency is on record?
A: inactive

Q: Which Potency does the source give for `COc1cc(NS(C)(=O)=O)ccc1Nc1c2ccccc2nc2ccccc12` here?
A: 13.3 µM (active)

Q: Which Potency does the source give for `C=C(Nc1ccc(OCC)cc1)Nc1ccc(OCC)cc1` here?
A: inactive

Q: For `CC(C)C[C@@H]1NC(=O)[C@H](CCCN)NC(=O)[C@H](C(C)C)NC(=O)[C@@H]2CCCN2C(=O)[C@@H](Cc2ccccc2)NC(=O)[C@H](CC(C)C)NC(=O)[C@H](CCCN)NC(=O)[C@H](C(C)C)NC(=O)[C@@H]2CCCN2C(=O)[C@@H](Cc2ccccc2)NC1=O` (cyclo(V[Orn]L[dF]PV[Orn]L[dF]P)), which Potency is on record?
A: 18.8 µM (active)

Q: Which Potency does the source give for `COc1cc2c(cc1OC)[C@@H](Cc1cc(OC)c(OC)c(OC)c1)[N+](C)(CCCOC(=O)CC/C=C/CCC(=O)OCCC[N+]1(C)CCc3cc(OC)c(OC)cc3[C@H]1Cc1cc(OC)c(OC)c(OC)c1)CC2` (stereo not given in full) here?
A: inactive

Q: For `CC12CCC(C[N+](C)(CCC[N+](C)(C)C)C1)C2(C)C` (stereo not given), which Potency is on record?
A: inactive

Q: For `CC1CCCCN1CCCOC(=O)c1ccccc1` (stereo not given), which Potency is on record?
A: inactive

Q: Which Potency does the source give for `CO/N=C(\C(=O)N[C@@H]1C(=O)N2C(C(=O)O)=C(C[N+]3(C)CCCC3)CS[C@H]12)c1csc(N)n1` here?
A: inactive

Q: Which Potency does the source give for `OCl` here?
A: inactive

Q: For `C[S+](C)CCC(N)C(=O)O` (stereo not given), which Potency is on record?
A: inactive

Q: For `CCCCCN=C(N)N/N=C/c1c[nH]c2ccc(OC)cc12`, which Potency is on record?
A: inactive

Q: For `CC1(C)CCC(NC(=O)[C@@H](N)CCC(=O)O)CC1`, which Potency is on record?
A: inactive

Q: With `NC(=S)NS(=O)(=O)c1ccc(N)cc1` as the molecule, how does the Potency read?
A: inactive

Q: Which Potency does the source give for `CN1CCN(CCCN2c3ccccc3Sc3ccc(Cl)cc32)CC1` here?
A: 23.7 µM (active)

Q: For `COc1cccc(-c2ccc(/C=C\CN3CCCCCC3)cc2Cl)c1`, which Potency is on record?
A: inactive

Q: Which Potency does the source give for `CC(C)[N+]1(C)[C@@H]2CC[C@H]1CC(OC(=O)C(CO)c1ccccc1)C2` (stereo not given in full) here?
A: inactive

Q: With `O=P(O)(O)C(O)(Cn1ccnc1)P(=O)(O)O` as the molecule, how does the Potency read?
A: inactive
